Results taken from PubChem BioAssay (NCI).
Compounds without any hit were thinned out: in the full panel of roughly 83,000, 20% have a hit.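 Single-concentration screen, 48 h exposure, 96-well plates. Endpoint: percent growth. Below 10 = active.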 The source made the active and inactive calls.

Columns and labels:
Experiment in all cases: NCI-60 one-dose screen, 48 h (100 = growth as untreated, 0 = no growth, -100 = all killed)
[1] = tested on: T-47D breast; conditions: 10 µM unless noted
[2] = tested on: BT-549 breast; conditions: 10 µM unless noted
[3] = tested on: MDA-MB-435 melanoma; conditions: 10 µM unless noted
[4] = tested on: SW-620 colon; conditions: 10 µM unless noted
[5] = tested on: MCF7 breast; conditions: 10 µM unless noted
[6] = tested on: HCT-116 colon; conditions: 10 µM unless noted
[7] = tested on: HCC-2998 colon; conditions: 10 µM
[8] = tested on: KM12 colon; conditions: 10 µM unless noted

Measured: growth

CN(C)CCOC(=O)Nc1nc2ccc(Sc3ccccc3)cc2[nH]1
inactive: [1] 22.6% | [2] 48.4% | [4] 23% | [5] 22.7% | [6] 30.9% | [7] 61.3% | [8] 20.8%
active: [3] -54.2%

Cc1ncc(-c2ccnc(Nc3ccc(S(C)(=O)=O)cc3)n2)n1C(C)C
active: [1] -12.3% | [2] -11.4% | [3] -45.2% | [4] 0.356% | [5] 2.6% | [6] -0.0408% | [7] -15.6% | [8] -68.7%

COc1ccc(-c2nc(N)ncc2Oc2ccccc2OC)c(O)c1
active: [3] -16.6%
inactive: [1] 35.5% | [2] 36% | [4] 20.6% | [5] 23.4% | [6] 15.9% | [7] 50.6% | [8] 29.5%

Cc1cc(-c2cc(O)ccc2Cl)cc2nnc(Nc3ccc(OCCN4CCCC4)cc3)nc12
active: [1] -47.8% | [2] -50.7% | [3] -73.3% | [4] -74.8% | [5] -54.4% | [6] -57.5% | [7] -72.6% | [8] -76.2%

Cn1ccnc1C(=O)/C=C/c1ccc(CC(=O)Nc2ccc(S(F)(F)(F)(F)F)cc2)cc1
inactive: [3] 15.1% | [5] 10.2%
active: [1] -7.73% | [2] -50.6% | [4] 3.88% | [6] -63.5% | [7] -65.1% | [8] -56.9%

CC(C)=CCc1cc2c(cc1O)C1=C(C(=O)C3=C(NCCS3(=O)=O)C1=O)C(C=C(C)C)O2 (centres undefined)
active: [3] -62.3% | [4] 6.34% | [5] -43.2% | [6] -21.2%
inactive: [1] 10.1% | [2] 40.3% | [7] 32.4% | [8] 54.5%

Nc1cc(C(F)(F)F)c(-c2cc(N3CCOCC3)nc(N3CCOCC3)n2)cn1
active: [1] -42.9% | [2] -2.66% | [3] -62.3% | [4] 0.981% | [5] -7.62% | [6] -25.4% | [7] -52.9% | [8] -1.19%

COc1cc2nc(Nc3cccc(Cl)c3)nc(N)c2cc1OC
inactive: [1] 84.5% | [2] 78.6% | [3] 84.7% | [4] 83.6% | [5] 81.5% | [6] 33.7% | [8] 61.4%
active: [7] -59.3%

CN(N)c1nc2sc3c(c2c(=O)[nH]1)CCCC3
inactive: [1] 76.6% | [2] 91.2% | [3] 97.1% | [4] 101% | [5] 83.4% | [6] 94.9% | [7] 96% | [8] 95.7%

COc1cnc2c(c1)C(=O)c1c-2n(CCCN2CCC(N)CC2)c(=O)c2cc([N+](=O)[O-])ccc12
inactive: [1] 46.6% | [2] 76.7% | [3] 85.9% | [4] 37.2% | [5] 25.3% | [6] 36.4% | [7] 69.3% | [8] 44.6%

CCN(CC)C(=O)C[N+](C)(C)CCOC(c1ccccc1)c1ccccc1
inactive: [1] 105% | [2] 99.3% | [3] 93.2% | [4] 111% | [5] 93.4% | [6] 99.4% | [7] 93% | [8] 102%

CCCc1cc2cc(-n3nc(C)c4c3CC(C)(C)CC4=O)cc(NC3CCC(O)CC3)c2c(=O)[nH]1 (centres undefined)
inactive: [1] 38.2% | [2] 29.2% | [3] 20.8% | [4] 24.9% | [5] 25.4% | [6] 11.3% | [7] 24.7%
active: [8] 4.71%

O=C(O)C1(Cc2cccc(Nc3nccs3)n2)CCC(Oc2cccc(Cl)c2F)CC1 (centres undefined)
inactive: [1] 50.9% | [2] 84.4% | [3] 49.6% | [4] 74.9% | [5] 46.7% | [6] 45% | [7] 95.3% | [8] 19.3%

Nc1nc(N)c2nc(-c3cccc(O)c3)c(-c3cccc(O)c3)nc2n1
inactive: [2] 47.8% | [3] 97.4% | [4] 90.8% | [5] 70.1% | [6] 77.9% | [7] 94.6% | [8] 90.6%
active: [1] 2.15%

Cc1cc(C)n(CC(=O)Nc2ccc(-c3nc4ccccc4s3)cc2)n1
inactive: [1] 93.3% | [2] 115% | [3] 107% | [4] 113% | [5] 26.6% | [6] 107% | [7] 92.9% | [8] 100%

CCN1CCN(c2nc(C)cc(N(CCCNc3ccnc4cc(Cl)ccc34)Cc3ccc4c(c3)OCO4)n2)CC1
inactive: [8] 23.7%
active: [1] -60.9% | [2] -53.1% | [3] -86.8% | [4] -32.3% | [5] 7.69% | [6] -9.36% | [7] -40.3%

CN(C)CCn1c(=O)c2c3cc4c(cc3n(CCN(C)C)c2c2ccc(Cl)cc21)OCO4
inactive: [1] 57.2% | [2] 63.6% | [3] 70.7% | [5] 21.3% | [7] 81.7% | [8] 45.1%
active: [4] -14.7% | [6] -79.4%

CN1CCN(c2nc(NCCNc3ccnc4cc(Cl)ccc34)c3ccccc3n2)CC1
inactive: [2] 28.3% | [4] 26.5% | [5] 36% | [8] 29.2%
active: [1] 0.35% | [3] -11.4% | [6] 6.36% | [7] 9.65%

COc1ccc(C(=O)c2cc(OC)c(OC)c(OC)c2)cc1/C=C/C(=O)c1ccc(F)cc1
active: [4] 9.38% | [6] 1.33%
inactive: [1] 67.3% | [2] 81.2% | [3] 60.5% | [5] 19.6% | [7] 97.1% | [8] 39.8%

NC(=O)c1n[nH]n2c1nc(=O)c1c3c(sc12)CCCC3
inactive: [1] 96.2% | [2] 98.3% | [3] 117% | [4] 100% | [5] 92.3% | [6] 104% | [7] 104% | [8] 104%

Cc1c(NC(=O)OC[C@@H]2COCCN2)cn2ncnc(Nc3ccc4c(cnn4Cc4cccc(F)c4)c3)c12
active: [1] -16.7% | [2] 0.365% | [3] 2.07% | [4] 1.74% | [5] 1.5% | [6] 0.842% | [7] 3.83% | [8] 8.03%

O=C(CNc1nc2ccccc2s1)Nc1ccc(-c2nc3ccccc3s2)cc1
inactive: [1] 73.9% | [2] 106% | [3] 109% | [4] 109% | [5] 24.8% | [6] 98.9% | [7] 92.1% | [8] 99.2%

Cn1cc(-c2ccc(F)c(C(F)(F)F)c2)nc1C1CCN(c2ncnc3[nH]ncc23)CC1
inactive: [1] 25.8% | [2] 43.1% | [3] 93.3% | [4] 89.2% | [5] 61.4% | [6] 68.9% | [7] 95.5% | [8] 73.5%

CCN1CCN(c2cc(C)nc(N(CCCNc3ccnc4cc(Cl)ccc34)Cc3ccc4c(c3)OCO4)n2)CC1
active: [1] -51.8% | [2] -42.6% | [3] -73.7% | [4] -3.47% | [5] 4.2% | [6] 2.67% | [7] -42.3%
inactive: [8] 29.8%

COc1cnc2c(c1)C(=O)c1c-2n(CCCNC2=NCCS2)c(=O)c2cc(Cl)ccc12
active: [3] 7.73% | [4] -79.3% | [5] -74.9% | [6] -87.8% | [7] -35.6% | [8] -63.2%
inactive: [1] 32.9% | [2] 41.6%

N[C@@H]1CCCN(c2c(/C=C3\SC(=O)NC3=O)cccc2-c2ccccc2)C1
active: [2] 0.186%
inactive: [1] 25.7% | [3] 56.7% | [4] 60.3% | [5] 45.3% | [6] 50.6% | [7] 74.8% | [8] 60.3%

CC/C(=C(/c1ccc(Cl)cc1)c1ccc(OCCN2CCCCC2)cc1)c1ccc(Cl)cc1
inactive: [1] 43.9% | [2] 85.9% | [3] 86.4% | [4] 65.2% | [5] 26.6% | [6] 61.3% | [7] 89.4% | [8] 69.2%

COc1cc(Nc2ncc(F)c(Nc3ccc4c(n3)NC(=O)C(C)(C)O4)n2)cc(OC)c1OC
inactive: [1] 39% | [2] 34.1% | [3] 51.2% | [4] 59.5% | [5] 41.5% | [6] 59.3% | [7] 100% | [8] 12.3%
